We go through six compounds from PubChem BioAssay (Tox21).

A number with no mark means an inactive call. Records with an inconclusive call do not appear. Activity calls are given as the source filed them. Unless noted, calls follow the shape of the full dose curve.

A short description of experiment [1]: Nuclear factor erythroid 2-related factor 2/antioxidant responsive element (Nrf2/ARE) small molecule agonists: qHTS cell viability counter screen in human keratinocytes (AID 1919968; active = well fitted curve in the direction sought with a large enough effect in the repeat runs; an effect the other way counts as inactive or inconclusive; also: nearly all actives have a fitted effect of over 55% in size). An outline of the steps: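 Cytotoxicity was multiplexed with the Nrf2/ARE luciferase assay in the same wells. Stably transfected HaCaT keratinocytes were treated with test compounds for 23 h at 37 C. Cell viability was then measured by CellTiter-Fluor fluorescence.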
(In general: qHTS replaces the single test concentration by a dilution series.)

Experiment [2] concerns the target Gonadotropin-releasing hormone receptor (Homo sapiens) (UniProt P30968). As to the kind of experiment: Human gonadotropin-releasing hormone receptor (GnRHR) small molecule agonists, calcium flux assay in GnRHR-HEK293 cells (AID 1920063). Also: nearly all actives have a fitted effect of over 35% in size. An outline of the steps: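 Agonist activity was measured as intracellular calcium flux in HEK293 cells engineered to stably express human GnRHR. After dye loading for 1 hour at 37 C, compounds in DMSO were added and fluorescence was followed for 3 minutes.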
Background: A change in cytosolic calcium serves as a functional read-out for many receptors and channels.

Experiment [3] concerns the target KiSS-1 receptor (Homo sapiens) (UniProt Q969F8). As to the kind of experiment: Human kisspeptin (KISS1R) small molecule agonists, calcium flux assay in KISS1R-HEK293 cells (AID 1920064; active = well fitted curve in the direction sought with a large enough effect in the repeat runs; an effect the other way counts as inactive or inconclusive). The method in brief: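 Agonist activity is monitored as intracellular calcium rise in engineered HEK293 cells carrying human KISS1R. Cells are dye-loaded for 1 h at 37 C before compound addition, and fluorescence is recorded for 3 min.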

Experiment [4] is described as follows: G protein-coupled receptor (GPCR) small molecule agonists, calcium flux assay: HEK293 wild type cell line counter screen (AID 1920065). An outline of the steps:
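Seed cells, incubate 18 h (37 C, 5% CO2); add calcium dye, 1 h at 37 C; pin-transfer compounds, ATP control or DMSO; read fluorescence 480/540 nm each second for 3 min.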

Experiment [5] in a line: p53 small molecule agonists, cell-based qHTS assay with human liver microsomes (AID 1963577).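 Also: p53 response element beta-lactamase reporter cells with liver microsomes plus NADPH.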 The method in brief: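 HLM-supplemented p53RE-bla reporter assay: 16 h compound exposure at 37 C, microsomes and NADPH each 0.5 mg/mL final, read by fluorescence intensity.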
The nature of experiment [6]: p53 small molecule agonists, cell-based qHTS assay with rat liver microsomes (AID 1963578). An outline of the steps:
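Quantitative HTS of the Tox21 10K library: p53RE-bla cells, rat liver microsomes plus NADPH at 0.5 mg/mL final each, 16 h at 37 C, beta-lactamase fluorescence detection.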

A short description of experiment [7]: p53 small molecule agonists, cell-based qHTS assay with human liver microsomes: qHTS cell viability counter screen (AID 1963579). Also: nearly all actives have a fitted effect of over 45% in size. The method in brief:
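Viability of p53RE-bla cells is measured as CellTiter-Glo luminescence following a 16 h, 37 C incubation with compound, liver microsomes from human donors and NADPH.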

Experiment [8] can be described thus: p53 small molecule agonists, cell-based qHTS assay with rat liver microsomes: qHTS cell viability counter screen (AID 1963580). Also: nearly all actives have a fitted effect of over 45% in size. The method in brief:
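Cytotoxicity counter screen: intracellular ATP read by CellTiter-Glo luminescence in the p53 reporter wells. HCT-116 p53RE-bla cells were treated for 16 h at 37 C alongside rat liver microsomes and NADPH, each 0.5 mg/mL final.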

A short description of experiment [9]: p53 small molecule agonists, cell-based qHTS assay: qHTS cell viability counter screen (AID 1963581). Also: nearly all actives have a fitted effect of over 45% in size. The method in brief: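 Viability was counter-screened in parallel with the p53 agonist reporter by measuring intracellular ATP luminescence in the same HCT-116 p53RE-bla wells after 16 h compound treatment at 37 C.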
Experiment [10] is described as follows: p53 small molecule agonists, cell-based qHTS assay (AID 1963582; active = well fitted activation curve with a large enough effect in the signal ratio in the repeat runs, not every such curve was filed as active; the % refers to the signal ratio). The method in brief: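 Cells carrying a p53-responsive bla reporter are treated with test compounds for 16 h at 37 C; beta-lactamase activity is then detected with LiveBLAzer B/G FRET substrate after 2 h at room temperature.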
The target of experiment [11] is 5-hydroxytryptamine receptor 2A (Homo sapiens) (UniProt P28223). Kind of experiment: 5-hydroxytryptamine receptor 2A (HTR2A) small molecule antagonists, cell-based qHTS assay (AID 1963586). Also: nearly all actives have a fitted effect of over 45% in size. The method in brief: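 CHO cells stably expressing human HTR2A were plated for 18 h at 37 C, then loaded with calcium dye for 1 h. Compounds were preincubated 5 min at room temperature before DOI (4 nM solution) was added. Kinetic fluorescence was read for 3 min.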
5-hydroxytryptamine receptor 2A (Homo sapiens), sequence (P28223 whole entry, looked up): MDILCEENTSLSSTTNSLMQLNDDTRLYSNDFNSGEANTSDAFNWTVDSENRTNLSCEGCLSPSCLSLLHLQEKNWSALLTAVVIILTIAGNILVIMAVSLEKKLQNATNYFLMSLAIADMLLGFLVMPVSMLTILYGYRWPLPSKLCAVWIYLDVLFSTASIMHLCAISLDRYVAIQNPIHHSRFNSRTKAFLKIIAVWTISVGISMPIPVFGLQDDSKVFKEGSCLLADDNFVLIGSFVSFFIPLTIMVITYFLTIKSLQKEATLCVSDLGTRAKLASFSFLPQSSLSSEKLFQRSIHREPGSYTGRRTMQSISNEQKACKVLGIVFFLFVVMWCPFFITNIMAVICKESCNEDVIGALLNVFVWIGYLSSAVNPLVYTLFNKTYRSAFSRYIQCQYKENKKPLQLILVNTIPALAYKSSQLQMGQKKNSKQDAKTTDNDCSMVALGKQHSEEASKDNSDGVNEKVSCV

The target is the same in experiment [12]. Kind of experiment: 5-hydroxytryptamine receptor 2A (HTR2A) small molecule agonists, cell-based qHTS assay (AID 1963587). Also: nearly all actives have a fitted effect of over 30% in size. The method in brief: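 Kinetic calcium-flux fluorescence (2 min, 1 sec intervals) after compound addition in agonist mode. HTR2A-CHO cells were cultured 18 h, then dye-loaded 1 h at 37 C.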
Experiment [13] addresses Muscarinic acetylcholine receptor M1 (Homo sapiens) (UniProt P11229). As to the kind of experiment: Cholinergic receptor muscarinic 1 (CHRM1) small molecule antagonists, cell-based qHTS assay (AID 1963588). Also: nearly all actives have a fitted effect of over 40% in size. The method in brief: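 Compounds were tested at 15 concentrations in three independent runs. Dye-loaded CHRM1-CHO cells were exposed 5 min at room temperature before stimulation by acetylcholine added at 50nM. Intracellular calcium was read kinetically on FDSS for 3 min.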

The target is the same in experiment [14]. As to the kind of experiment: Cholinergic receptor muscarinic 1 (CHRM1) small molecule agonists, cell-based qHTS assay (AID 1963589). Also: nearly all actives have a fitted effect of over 35% in size. An outline of the steps:
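Cells were plated and incubated 18 h at 37 C/5% CO2, loaded with calcium dye for 1 h at 37 C, then treated with compounds in DMSO. Fluorescence was recorded kinetically at 1 sec intervals.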

Experiment [15] in a line: cAMP Responsive Elements (CRE) small molecule agonists, cell-based qHTS assay (AID 1963590). The method in brief: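 Cells carrying a CRE-driven beta-lactamase reporter (HEK 293T) are seeded, incubated overnight (18 h), and treated with test compounds for 3 h at 37 C; reporter activity is then detected with a FRET substrate after 2 h at room temperature.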
Experiment [16] is described as follows: cAMP Responsive Elements (CRE) small molecule antagonists, cell-based qHTS assay (AID 1963591; active = well fitted inhibition curve with a large enough effect in the signal ratio in the repeat runs, not every such curve was filed as active; the % refers to the signal ratio). An outline of the steps: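 Cells (CRE-bla HEK 293T, DMEM with 10% dialyzed FBS and 25 mM HEPES) are seeded and incubated 18 h. Compounds are added with NKH477 agonist at 0.25 uM final for 3 h, then FRET substrate for 2 h.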
The target in experiment [17] is Beta-2 adrenergic receptor (Homo sapiens) (UniProt P07550). As to the kind of experiment: Adrenergic beta2 receptor (ADRB2) small molecule antagonists, cell-based qHTS assay (AID 1963592). Also: nearly all actives have a fitted effect of over 50% in size. Also: potency is read from the fitted curve at half-maximal effect. The method in brief: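 Assay format: CHO-ADRB2 cells, 18-20hr seeding at 37C/5% CO2, then compound plus 1nM isoproterenol agonist mix for 0.5hr RT. Homogeneous time-resolved fluorescence cAMP detection after 1hr, expressed as 665/615 nm ratio.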
Beta-2 adrenergic receptor (Homo sapiens), sequence (P07550 whole entry, looked up): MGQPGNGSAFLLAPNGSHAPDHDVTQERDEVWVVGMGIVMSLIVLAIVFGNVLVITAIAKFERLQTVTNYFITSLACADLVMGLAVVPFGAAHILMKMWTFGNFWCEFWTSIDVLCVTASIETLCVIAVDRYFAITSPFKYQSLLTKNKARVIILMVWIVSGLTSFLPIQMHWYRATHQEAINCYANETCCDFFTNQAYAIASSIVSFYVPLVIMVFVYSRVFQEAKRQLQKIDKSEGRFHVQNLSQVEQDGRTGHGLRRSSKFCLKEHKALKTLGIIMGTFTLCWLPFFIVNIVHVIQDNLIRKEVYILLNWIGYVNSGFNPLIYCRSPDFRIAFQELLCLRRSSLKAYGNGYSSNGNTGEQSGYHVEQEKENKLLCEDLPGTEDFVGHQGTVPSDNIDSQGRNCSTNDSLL

Experiment [18] shares this target. Kind of experiment: Adrenergic beta2 receptor (ADRB2) small molecule agonists, cell-based qHTS assay (AID 1963593).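 Also: CHO cells stably overexpressing human ADRB2.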 An outline of the steps: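 CHO cells stably over-expressing ADRB2 were plated overnight at 37C, then dosed with compounds plus a stimulation mix containing 100uM IBMX and 25uM Ro-20-1724 for 0.5hr at room temperature. cAMP was measured by HTRF competition, 1hr.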

Experiment [19] has as its target D(2) dopamine receptor (Homo sapiens) (UniProt P14416). Kind of experiment: Dopamine D2 receptor (DRD2) small molecule agonists, cell-based qHTS assay (AID 1963594). Also: nearly all actives have a fitted effect of over 35% in size. An outline of the steps:
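cAMP accumulation in DRD2-HEK293 cells measured by HTRF after 1 h detection; compounds added 10 min before NKH477 (200nM […]) forskolin-analogue stimulation, 30 min at room temperature, with Ro20-1724 present at 0.1 mM final.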

Experiment [20] has the same target. As to the kind of experiment: Dopamine D2 receptor (DRD2) small molecule antagonists, cell-based qHTS assay (AID 1963595; active = well fitted inhibition curve with a large enough effect in the signal ratio in the repeat runs, with a control signal flat; the % refers to the signal ratio). The method in brief: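 Stable D2 receptor HEK293 line, 24 h after seeding. Compound preincubated 10 min, then quinpirole (12 nM) with forskolin analogue NKH477 (200 nM), 30 min, room temperature. Detection by time-resolved FRET of cAMP.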

Gonadotropin-releasing hormone receptor (Homo sapiens), sequence (P30968 whole entry, looked up): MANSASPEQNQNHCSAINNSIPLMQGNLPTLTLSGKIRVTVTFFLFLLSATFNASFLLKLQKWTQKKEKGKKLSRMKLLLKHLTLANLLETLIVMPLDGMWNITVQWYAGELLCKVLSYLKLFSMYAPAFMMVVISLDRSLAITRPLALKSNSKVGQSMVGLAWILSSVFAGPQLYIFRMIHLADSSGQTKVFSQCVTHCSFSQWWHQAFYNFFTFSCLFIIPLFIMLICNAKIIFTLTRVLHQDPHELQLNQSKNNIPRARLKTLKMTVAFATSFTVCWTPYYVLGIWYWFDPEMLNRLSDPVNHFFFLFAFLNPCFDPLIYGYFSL
Muscarinic acetylcholine receptor M1 (Homo sapiens), sequence (P11229 whole entry, looked up): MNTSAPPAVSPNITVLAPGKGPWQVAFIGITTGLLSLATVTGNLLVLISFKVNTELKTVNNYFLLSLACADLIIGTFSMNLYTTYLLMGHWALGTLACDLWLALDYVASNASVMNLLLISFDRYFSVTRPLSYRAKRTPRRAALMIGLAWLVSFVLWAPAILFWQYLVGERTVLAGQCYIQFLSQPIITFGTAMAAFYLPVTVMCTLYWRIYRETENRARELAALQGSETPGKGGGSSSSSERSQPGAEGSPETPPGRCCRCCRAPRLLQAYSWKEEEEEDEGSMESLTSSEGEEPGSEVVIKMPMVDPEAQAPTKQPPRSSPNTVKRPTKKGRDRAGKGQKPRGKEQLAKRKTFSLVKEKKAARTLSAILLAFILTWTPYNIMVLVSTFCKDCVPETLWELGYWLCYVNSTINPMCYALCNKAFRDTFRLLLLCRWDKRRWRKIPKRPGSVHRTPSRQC
D(2) dopamine receptor (Homo sapiens), sequence (P14416 whole entry, looked up): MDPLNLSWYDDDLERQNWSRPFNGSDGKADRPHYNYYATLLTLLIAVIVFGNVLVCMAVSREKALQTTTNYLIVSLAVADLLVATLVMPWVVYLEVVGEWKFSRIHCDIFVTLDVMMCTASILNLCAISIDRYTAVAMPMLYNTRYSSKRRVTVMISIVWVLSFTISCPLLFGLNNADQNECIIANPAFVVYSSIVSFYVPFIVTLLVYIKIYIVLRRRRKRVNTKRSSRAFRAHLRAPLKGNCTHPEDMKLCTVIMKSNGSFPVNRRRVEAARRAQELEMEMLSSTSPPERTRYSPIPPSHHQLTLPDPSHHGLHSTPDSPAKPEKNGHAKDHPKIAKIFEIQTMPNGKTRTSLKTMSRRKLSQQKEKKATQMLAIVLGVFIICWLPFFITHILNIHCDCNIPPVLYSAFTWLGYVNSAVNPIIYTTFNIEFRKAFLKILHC
KiSS-1 receptor (Homo sapiens), sequence (Q969F8 whole entry, looked up): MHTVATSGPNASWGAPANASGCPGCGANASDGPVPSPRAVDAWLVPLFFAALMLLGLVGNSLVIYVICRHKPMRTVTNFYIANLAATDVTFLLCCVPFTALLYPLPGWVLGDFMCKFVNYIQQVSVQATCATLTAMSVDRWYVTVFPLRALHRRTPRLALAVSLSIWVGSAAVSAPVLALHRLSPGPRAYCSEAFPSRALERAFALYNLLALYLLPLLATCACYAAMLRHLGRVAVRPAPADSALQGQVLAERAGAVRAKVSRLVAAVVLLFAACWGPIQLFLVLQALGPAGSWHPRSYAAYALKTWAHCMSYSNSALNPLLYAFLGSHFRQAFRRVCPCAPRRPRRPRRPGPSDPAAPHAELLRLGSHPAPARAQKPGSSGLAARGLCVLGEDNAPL

As for `c1ccc(-c2ccccn2)nc1`, the Potency entry in experiment [1], in experiment [2], in [3], in [4], in experiment [5] and in experiment [6] was “inactive” each time. In addition, the Potency result in [7], in experiment [8], in experiment [9], in [10], in [11] and in experiment [12] was “inactive” each time. Besides, the Potency result in [13], in experiment [14], in experiment [15], in [16], in experiment [17] and in experiment [18] was “inactive” in each case. Also, the Potency result in experiment [19] was “inactive”.
Turning to `C[C@]12C(=O)OC(=O)[C@H]1[C@H]1C=C[C@@H]2C1`, the Potency entry in [1], in [2], in experiment [3], in experiment [4], in [5] and in experiment [6] was “inactive” each time. Also, the Potency result in experiment [7], in experiment [8], in [9], in experiment [10], in experiment [11] and in experiment [12] was “inactive” each time. Besides, the Potency result in experiment [13], in experiment [14], in experiment [15], in [16], in [17] and in experiment [19] was “inactive” each time. For the same compound, the Potency entry in experiment [20] was “inactive”.
For `CC(=O)OC(C)OC(C)=O`, the Potency entry in experiment [1], in experiment [2], in experiment [3], in [4], in experiment [5] and in [6] was “inactive” throughout. For the same compound, the Potency entry in experiment [7], in experiment [8], in [9], in experiment [10], in experiment [11] and in [12] was “inactive” in each case. The Potency entry in experiment [13], in experiment [14], in [15], in experiment [16], in [17] and in experiment [19] was “inactive” each time. In addition, the Potency result in experiment [20] is “inactive”.
Turning to `O=C1c2ccccc2C(=O)c2c(O)ccc(O)c21`, the Potency entry in experiment [1], in experiment [2], in experiment [3], in experiment [4], in experiment [5] and in experiment [6] was “inactive” in each case. Also, the Potency result in experiment [7], in experiment [8], in [9], in experiment [10], in experiment [11] and in experiment [12] was “inactive” throughout. Also, the Potency entry in experiment [13], in experiment [14], in experiment [16], in [17], in experiment [19] and in [20] was “inactive” throughout.
For `Cc1cccc(OCC(O)CNC(C)(C)C)c1C` (stereo not drawn), the Potency entry in [1], in experiment [2], in [3], in [4], in experiment [5] and in experiment [6] was “inactive” throughout. For the same compound, the Potency result in experiment [7], in [8], in [9], in [10], in experiment [11] and in [12] was “inactive” throughout. Moreover, the Potency entry in experiment [13], in experiment [14], in [15], in experiment [16] and in [20] was “inactive” each time. Also, the Potency in experiment [17] was 7.5 nM (active).
For `CC(C)CCOC(=O)/C=C/c1ccccc1`, the Potency entry in [1], in experiment [2], in experiment [3], in [4], in experiment [5] and in experiment [6] was “inactive” throughout. The Potency entry in experiment [7], in experiment [8], in [9], in [10], in experiment [11] and in experiment [12] was “inactive” throughout. The Potency result in experiment [13], in experiment [14], in experiment [15], in experiment [16], in [17] and in experiment [18] was “inactive” in each case. The Potency result in experiment [19] and in [20] was “inactive” each time.
